Results filed as inconclusive are left out. Activity calls are given as the source filed them. How the source made its calls, unless noted: active means hit-call score of the fitted dose curve at least 0.9, where 1 is the maximum; inconclusive means response in the unintended direction; inactive means score below 0.9.
Assays:
[1] = read-out: ABC Transporter (ABCB11), ABCB11 (gene 8647); experiment: CLD_ABCB11_6hr: CellzDirect (CLD) Gene Expression Assay for ABC Transporter (ABCB11) at 6 hours (AID 2283675);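 further: hits raise ABCB11 mRNA level so AC50 marks induction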
In short: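 Human primary hepatocytes (two donor preparations) given fresh chemical daily at multiple concentrations, vehicle 0.2% DMSO. ABCB11 mRNA induction measured 6 h after dosing by qNPA chemiluminescence versus DMSO; cytotoxicity annotated from morphology.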

[2] = read-out: Cytochrome P450 2B6 (Homo sapiens) (UniProt P20813); experiment: CLD_CYP2B6_6hr: CellzDirect (CLD) Gene Expression Assay for xenobiotic metabolism (CYP2B6) at 6 hours (AID 2283677);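 further: actives raise CYP2B6 transcript above DMSO baseline so AC50 marks an inducer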
In short: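 Primary human hepatocytes dosed with chemicals at multiple concentrations, vehicle 0.2% DMSO; CYP2B6 mRNA induction measured 6 h after dosing by quantitative nuclease protection assay with chemiluminescence, gain of signal fitted relative to DMSO.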

[3] = read-out: Cytochrome P450 2C19 (Homo sapiens) (UniProt P33261); experiment: CLD_CYP2C19_6hr: CellzDirect (CLD) Gene Expression Assay for xenobiotic metabolism (CYP2C19) at 6 hours (AID 2283678)
In short: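 Primary human hepatocytes from two donor preparations were dosed daily, with 0.2% DMSO as vehicle, and harvested 6 h after dosing. CYP2C19 mRNA induction was measured by qNPA chemiluminescence and fitted as gain of signal against DMSO.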

[4] = CCTE_Padilla_ZF_144hpf_TERATOSCORE: (Legacy) CCTE's 144 Hour Post-fertilization zebrafish Assay Teratoscore, Padilla Lab (AID 2283679; active means hit-call score of the fitted dose curve at least 0.9, where 1 is the maximum; inactive means score below 0.9;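 on AC50: zebrafish embryos with chorions exposed by immersion from 6-8 hpf to 5 dpf with daily renewal; teratogenicity score from eye scoring of death hatching and malformations at 144 hpf; higher score means more developmental defects relative to DMSO baseline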)
In short: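 Larvae scored by eye at 144 hpf for death, hatching and malformations after a day in clean Hanks'. Before that, daily-renewed exposure at 80 uM (0.4% DMSO, 26C) from roughly 6-8 hpf through 5 dpf, 4 embryos per chemical.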

[5] = read-out: HMG-CoA synthase (HMGCS2), HMGCS2 (gene 3158); experiment: CLD_HMGCS2_6hr: CellzDirect (CLD) Gene Expression Assay for HMG-CoA synthase (HMGCS2) at 6 hours (AID 2283682);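 further: actives raise HMGCS2 transcript above the 0.2% DMSO vehicle baseline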
In short: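 Primary human hepatocytes dosed daily with fresh chemical, 0.2% DMSO vehicle; HMGCS2 mRNA measured at 6 h by qNPA chemiluminescence. Gain of signal fitted against DMSO; cytotoxicity flagged from phase-contrast morphology.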

[6] = read-out: xenobiotic metabolism (CYP1A2), CYP1A2 (gene 1544); experiment: CLD_CYP1A2_24hr: CellzDirect (CLD) Gene Expression Assay for xenobiotic metabolism (CYP1A2) at 24 hours (AID 2283683)
In short: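 Primary human hepatocytes from two donor preparations dosed daily with multiple concentrations of chemical, 0.2% DMSO vehicle. CYP1A2 mRNA at 24 h quantified by qNPA chemiluminescence; gain of signal analyzed relative to DMSO. Cytotoxicity flagged by phase-contrast morphology.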

[7] = read-out: Cytochrome P450 2C19 (Homo sapiens) (UniProt P33261); experiment: CLD_CYP2C19_24hr: CellzDirect (CLD) Gene Expression Assay for xenobiotic metabolism (CYP2C19) at 24 hours (AID 2283687);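 further: activity means mRNA induction above DMSO vehicle baseline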
In short: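 Primary human hepatocytes (two donor preparations) dosed daily with fresh test chemical in 0.2% DMSO vehicle; CYP2C19 mRNA induction measured at 24 h by quantitative nuclease protection assay with chemiluminescence, fitted for gain of signal versus DMSO.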

[8] = read-out: Glyceraldehyde-3-phosphate dehydrogenase (Homo sapiens) (UniProt P04406); experiment: CLD_GAPDH_24hr: CellzDirect (CLD) Gene Expression Assay for Baseline Control (Glyceraldehyde 3-phosphate dehydrogenase) at 24 hours (AID 2283692)
In short: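 Primary human hepatocytes (two donor preparations) dosed daily for two days, 0.2% DMSO vehicle; GAPDH mRNA measured at 24 h by qNPA chemiluminescence as a background control, gain-of-signal fitted against DMSO.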

[9] = read-out: sulfotransferase (SULT2A), SULT2A1 (gene 6822); experiment: CLD_SULT2A_24hr: CellzDirect (CLD) Gene Expression Assay for sulfotransferase (SULT2A) at 24 hours (AID 2283694);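 on AC50: potency for increased SULT2A1 mRNA level as induction over DMSO baseline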
In short: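 Primary human hepatocytes from two donor preparations were dosed daily with fresh solutions, vehicle 0.2% DMSO. At 24 h, lysates went to quantitative nuclease protection (qNPA) with S1 digestion and chemiluminescent readout. Cytotoxicity was annotated from phase-contrast morphology.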

[10] = read-out: ABC Transporter (ABCB1), ABCB1 (gene 5243); experiment: CLD_ABCB1_48hr: CellzDirect (CLD) Gene Expression Assay for ABC Transporter (ABCB1) at 48 hours (AID 2283695)
In short: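 Primary human hepatocytes from two donor preparations dosed daily on two consecutive days with 0.2% DMSO vehicle. Harvest at 48 h. ABCB1 mRNA quantified by qNPA with chemiluminescence and fitted for gain of signal versus DMSO.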

[11] = read-out: glucuronosyltransferase (UGT1A1), UGT1A1 (gene 54658); experiment: CLD_UGT1A1_24hr: CellzDirect (CLD) Gene Expression Assay for glucuronosyltransferase (UGT1A1) at 24 hours (AID 2283696)
In short: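 Primary human hepatocytes from two donor preparations were dosed (0.2% DMSO vehicle) and harvested at 24 h; UGT1A1 mRNA induction was quantified by chemiluminescent qNPA, fitted as gain relative to DMSO.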

[12] = read-out: Cytochrome P450 3A4 (Homo sapiens) (UniProt P08684); experiment: CLD_CYP3A4_6hr: CellzDirect (CLD) Gene Expression Assay for xenobiotic metabolism (CYP3A4) at 6 hours (AID 2283680)
In short: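 Primary human hepatocytes (two donor preparations) dosed; CYP3A4 mRNA harvested at 6 h and quantified by qNPA chemiluminescence. Gain of signal fitted against 0.2% DMSO vehicle; cytotoxicity flagged by phase-contrast morphology.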

[13] = read-out: Glyceraldehyde-3-phosphate dehydrogenase (Homo sapiens) (UniProt P04406); experiment: CLD_GAPDH_6hr: CellzDirect (CLD) Gene Expression Assay for Baseline Control (Glyceraldehyde 3-phosphate dehydrogenase) at 6 hours (AID 2283681);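 further: active means increased signal relative to DMSO vehicle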
In short: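 Primary human hepatocytes from two donor preparations, dosed at multiple concentrations with 0.2% DMSO vehicle; GAPDH mRNA measured 6 h after dosing by chemiluminescent quantitative nuclease protection assay (qNPA) on denatured lysates. Serves as background control; cytotoxicity annotated by morphology.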

[14] = read-out: Broad substrate specificity ATP-binding cassette transporter ABCG2 (Homo sapiens) (UniProt Q9UNQ0); experiment: CLD_ABCG2_24hr: CellzDirect (CLD) Gene Expression Assay for ABC Transporter (ABCG2) at 24 hours (AID 2283685)
In short: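 Primary human hepatocytes were dosed daily with ToxCast chemicals at multiple concentrations (vehicle 0.2% DMSO). ABCG2 mRNA was measured at 24 h by qNPA chemiluminescence; induction was scored as gain of signal versus DMSO.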

[15] = read-out: ABC Transporter (ABCB1), ABCB1 (gene 5243); experiment: CLD_ABCB1_24hr: CellzDirect (CLD) Gene Expression Assay for ABC Transporter (ABCB1) at 24 hours (AID 2283684);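 on AC50: potency for increase in ABCB1 mRNA relative to DMSO vehicle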
In short: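 Primary human hepatocytes, two donor preparations, dosed daily with fresh solutions; vehicle 0.2% DMSO; harvested at 24 h. ABCB1 mRNA measured by quantitative nuclease protection assay (chemiluminescence); morphology-based cytotoxicity annotated.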

[16] = read-out: Cytochrome P450 2B6 (Homo sapiens) (UniProt P20813); experiment: CLD_CYP2B6_24hr: CellzDirect (CLD) Gene Expression Assay for xenobiotic metabolism (CYP2B6) at 24 hours (AID 2283686)
In short: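 Primary human hepatocytes dosed daily for two days with fresh solutions, harvested at 24 hours; mRNA induction quantified by qNPA chemiluminescence, gain of signal vs 0.2% DMSO vehicle. Cytotoxicity annotated from phase-contrast morphology.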

[17] = read-out: Cytochrome P450 3A4 (Homo sapiens) (UniProt P08684); experiment: CLD_CYP3A4_24hr: CellzDirect (CLD) Gene Expression Assay for xenobiotic metabolism (CYP3A4) at 24 hours (AID 2283689)
In short: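 Primary human hepatocytes from two donors dosed daily with fresh compound for two days, 0.2% DMSO vehicle. CYP3A4 mRNA at 24 hr by qNPA chemiluminescence; gain-of-signal fit versus DMSO, cytotoxicity flagged by morphology.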

[18] = CLD_ACTIN_6hr: CellzDirect (CLD) Gene Expression Assay for Baseline Control (Actin) at 6 hours (AID 2283676);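 further: active means increased actin mRNA relative to DMSO vehicle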
In short: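 Primary human hepatocytes dosed with fresh chemical solutions (vehicle 0.2% DMSO), harvested at 6 h. Actin mRNA quantified by quantitative nuclease protection assay with chemiluminescent read-out, as background control relative to DMSO.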

[19] = read-out: Cytochrome P450 2C9 (Homo sapiens) (UniProt P11712); experiment: CLD_CYP2C9_24hr: CellzDirect (CLD) Gene Expression Assay for xenobiotic metabolism (CYP2C9) at 24 hours (AID 2283688)
In short: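 Primary human hepatocytes from two donor preparations, dosed daily for two days at multiple concentrations; vehicle 0.2% DMSO. CYP2C9 mRNA induction at 24 h measured by qNPA chemiluminescence relative to DMSO; cytotoxicity annotated from morphology.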

[20] = read-out: alkyl and aryl transferase (GSTA2), GSTA2 (gene 2939); experiment: CLD_GSTA2_24hr: CellzDirect (CLD) Gene Expression Assay for alkyl and aryl transferase (GSTA2) at 24 hours (AID 2283693)
In short: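 Primary human hepatocytes (two donor preparations) dosed daily for two days with chemicals at multiple concentrations (vehicle 0.2% DMSO); GSTA2 mRNA at 24 h measured by qNPA chemiluminescence, gain-of-signal versus DMSO.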

Measured: AC50

Chain of Broad substrate specificity ATP-binding cassette transporter ABCG2 (Homo sapiens) (Q9UNQ0 whole entry, looked up): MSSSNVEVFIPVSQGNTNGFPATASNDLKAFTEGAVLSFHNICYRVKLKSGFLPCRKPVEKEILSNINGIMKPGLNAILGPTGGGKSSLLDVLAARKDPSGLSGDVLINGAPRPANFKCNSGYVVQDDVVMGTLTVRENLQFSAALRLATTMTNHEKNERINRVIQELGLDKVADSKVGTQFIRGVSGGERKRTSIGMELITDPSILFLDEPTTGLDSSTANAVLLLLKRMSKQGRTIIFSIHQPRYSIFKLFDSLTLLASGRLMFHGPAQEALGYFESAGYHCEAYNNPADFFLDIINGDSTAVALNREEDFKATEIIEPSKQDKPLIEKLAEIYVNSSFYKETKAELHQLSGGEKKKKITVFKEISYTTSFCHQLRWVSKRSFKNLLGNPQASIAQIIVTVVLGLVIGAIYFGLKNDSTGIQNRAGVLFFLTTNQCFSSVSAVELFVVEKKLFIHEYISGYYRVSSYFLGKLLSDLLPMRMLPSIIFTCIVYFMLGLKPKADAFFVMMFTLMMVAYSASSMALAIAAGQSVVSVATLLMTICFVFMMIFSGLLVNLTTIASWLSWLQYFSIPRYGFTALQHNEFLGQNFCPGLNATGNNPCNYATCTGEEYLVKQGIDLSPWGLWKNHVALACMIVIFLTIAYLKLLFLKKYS
Chain of Cytochrome P450 2C19 (Homo sapiens) (P33261 whole entry, looked up): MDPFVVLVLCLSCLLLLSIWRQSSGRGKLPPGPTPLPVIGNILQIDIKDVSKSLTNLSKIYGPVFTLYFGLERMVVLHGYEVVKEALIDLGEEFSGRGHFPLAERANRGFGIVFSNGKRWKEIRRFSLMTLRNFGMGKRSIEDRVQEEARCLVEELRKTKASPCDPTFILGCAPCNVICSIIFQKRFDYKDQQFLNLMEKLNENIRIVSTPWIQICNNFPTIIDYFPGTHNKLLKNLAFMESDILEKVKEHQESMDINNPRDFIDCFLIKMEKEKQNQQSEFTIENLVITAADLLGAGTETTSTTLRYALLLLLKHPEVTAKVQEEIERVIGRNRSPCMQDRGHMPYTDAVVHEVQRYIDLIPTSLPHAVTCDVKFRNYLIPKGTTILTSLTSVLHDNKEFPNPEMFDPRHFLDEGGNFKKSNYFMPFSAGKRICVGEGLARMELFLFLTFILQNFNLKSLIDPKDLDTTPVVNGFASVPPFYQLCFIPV
Chain of Cytochrome P450 3A4 (Homo sapiens) (P08684 whole entry, looked up): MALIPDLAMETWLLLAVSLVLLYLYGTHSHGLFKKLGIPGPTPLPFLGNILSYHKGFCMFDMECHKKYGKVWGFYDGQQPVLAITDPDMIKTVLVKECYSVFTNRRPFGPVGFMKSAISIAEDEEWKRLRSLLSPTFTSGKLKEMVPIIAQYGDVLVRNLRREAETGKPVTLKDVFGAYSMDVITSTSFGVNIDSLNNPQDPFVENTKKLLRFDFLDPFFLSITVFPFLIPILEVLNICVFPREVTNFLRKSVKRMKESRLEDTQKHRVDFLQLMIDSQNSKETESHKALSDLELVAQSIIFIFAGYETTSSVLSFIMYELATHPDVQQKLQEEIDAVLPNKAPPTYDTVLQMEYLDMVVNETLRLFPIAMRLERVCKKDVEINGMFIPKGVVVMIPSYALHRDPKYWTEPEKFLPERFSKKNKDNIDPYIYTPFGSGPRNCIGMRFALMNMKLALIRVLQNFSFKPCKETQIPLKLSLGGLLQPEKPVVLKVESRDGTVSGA
Chain of Glyceraldehyde-3-phosphate dehydrogenase (Homo sapiens) (P04406 whole entry, looked up): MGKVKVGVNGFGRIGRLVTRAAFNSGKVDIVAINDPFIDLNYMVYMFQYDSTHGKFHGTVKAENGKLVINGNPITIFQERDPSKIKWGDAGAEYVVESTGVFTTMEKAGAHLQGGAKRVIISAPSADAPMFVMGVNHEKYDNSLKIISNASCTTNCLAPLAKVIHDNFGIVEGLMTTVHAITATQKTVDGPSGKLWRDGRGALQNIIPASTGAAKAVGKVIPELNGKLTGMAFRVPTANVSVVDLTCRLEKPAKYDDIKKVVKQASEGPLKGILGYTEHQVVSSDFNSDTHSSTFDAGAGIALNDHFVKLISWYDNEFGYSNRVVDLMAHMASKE

O=C(O)c1cc(Oc2ccc(C(F)(F)F)cc2Cl)ccc1[N+](=O)[O-]
active: [5] 0.00569 µM
inactive: [1] | [2] | [3] | [4] | [6] | [7] | [8] | [9] | [10] | [11]

S=C1NCCN1
inactive: [1] | [2] | [4] | [12] | [13] | [14] | [8] | [11]

CNc1cnn(-c2cccc(C(F)(F)F)c2)c(=O)c1Cl
inactive: [1] | [3] | [4] | [12] | [15] | [9] | [10] | [11]
active: [2] 8.33 µM | [6] 5.72 µM | [16] 6.64 µM | [17] 5.8 µM

C[Si](Cn1cncn1)(c1ccc(F)cc1)c1ccc(F)cc1
active: [4] 9.34 µM | [6] 1.89 µM | [15] 4.51 µM | [9] 20 µM
inactive: [1] | [18] | [13] | [5] | [14] | [11]

Nc1nc(N)nc(NC2CC2)n1
inactive: [1] | [18] | [2] | [3] | [4] | [13] | [5] | [6] | [15] | [14] | [19] | [8] | [20] | [9] | [11]

Nc1c(Cl)cc([N+](=O)[O-])cc1Cl
inactive: [1] | [3] | [12] | [13] | [14] | [19] | [9] | [11]
active: [4] 76.3 µM | [6] 20 µM

CC[C@H](C)[C@H]1O[C@]2(C=C[C@@H]1C)C[C@@H]1C[C@@H](C/C=C(\C)[C@@H](O[C@H]3C[C@H](OC)[C@@H](O[C@H]4C[C@H](OC)[C@@H](NC)[C@H](C)O4)[C@H](C)O3)[C@@H](C)/C=C/C=C3\CO[C@@H]4[C@H](O)C(C)=C[C@@H](C(=O)O1)[C@]34O)O2
active: [3] 32.6 µM | [4] 3.41 µM | [9] 0.336 µM
inactive: [1] | [18] | [12] | [5] | [6] | [15] | [14] | [7] | [19] | [8] | [11]

Source: PubChem BioAssay (EPA / NIEHS)
